PubChem BioAssay (NCATS)
Unmarked numbers belong to inactive results. Activity calls are given as the source filed them. Calls come from the whole dose curve; as a rule, active = well fitted inhibition curve with a large enough effect; inconclusive = small, poorly fitted or top-dose-only effect; inactive = flat fitted curve, though single readings scatter. Where a SMILES comes first, the peptide text is derived from it. [ ]: non-standard residue; d: D form. The star is where a group is joined. Dolaproine = CO[C@@H]([C@@H]1CCCN1)[C@@H](C)C(=O)O; Dil = CC[C@H](C)[C@H](NC)[C@@H](CC(=O)O)OC; Doe = c1ccc(C[C@H](N*)c2nccs2)cc1; Aib = CC(C)(N)C(=O)O

These compounds were tested against Luciferin 4-monooxygenase (Photinus pyralis) (UniProt P08659) (assay: Primary firefly luciferase (FLuc) qHTS assay for identification of artifact compounds. (AID 1845220; note: nearly all actives have a fitted effect of over 60% in size)). Conditions: purified firefly luciferase, luminescence, 5 min; series mostly up to 54.1 µM.
Excerpt: PI: Alexander Tropsha Ph.D.
UNC Eshelman School of Pharmacy
University of North Carolina, Chapel Hill, North Carolina
Hits from high-throughput screening (HTS) of chemical libraries are often false positives due to their interference with the assay detection technology. In response to this problem, we generated the largest publicly available library of chemical liabilities and developed a free webtool to predict HTS artifacts, both of which are described herein. More specifically, we generated, curated, and integrated HTS datasets for thiol reactivity, redox activity, and luciferase (firefly and nano) activity. Using these curated datasets, we developed and validated several Quantitative Structure-Interference Relationship (QSIR) models to predict nuisance behavior. […] These models were employed for virtual profiling of the National Center for Advancing Translational Science's (NCATS) in-house library, and 256 compounds for each assay were selected for the experimental validation of nuisance behavior. The BA for these external predictions ranged from 58 to 78% for compounds within the applicability domains of the models. […] The models developed in this study, along with aggregation models previously developed by our group (SCAM Detective) were implemented in "Liability Predictor," an online tool which may be used as part of chemical library design or for triaging HTS hits. Both the models and the curated datasets are publicly available at https://liability.mml.unc.edu/.
SEQUENCE No. (e.g., 1, 2, 3, etc.); […] (e.g., Cells, Incubation, Reagent, etc.); VALUE; DESCRIPTION.
1; Reagent; 3 uL; Luciferase substrate mixture.
2; Compounds and control; 16 nL; Kalypsis pin tool (Wako USA) equipped with a 1536-well pin head.
4; Reagent; 1 uL; Luciferase enzyme.
6; Detection; Luminescence, ViewLux microplate reader.
NOTES (numbers refer to Sequence numbers above)
1. 3 uL of luciferase substrate mixture containing D-luciferin and ATP (final concentrations of 10 uM and 10 uM, respectively) in assay buffer (10 mM Mg-acetate, 0.01% Tween-20, 0.05% bovine serum albumin, 50 mM Tris acetate, pH 7.6) was dispensed into all wells of a 1536-well assay plate (solid-bottom white plate; Greiner Bio One, Monroe, NC).
2. A Wako Pin-tool (Wako Automation, Richmond, VA) was used to transfer 16 nL of compounds (consisting of 7-plates in qHTS format, final concentration range 18.3 nM to 114 uM) or control PTC124 (final concentration range 1.22 nM to 40 uM).
3. 15 min. incubation at room temperature protected from light.
4. 1 uL of luciferase enzyme (final concentration 10 nM, Photinus pyralis luciferase) or buffer was dispensed for a final assay volume of 4 uL.
5. Plates were centrifuged (121xg, 15 seconds) and incubated for 5 minutes.
6. Samples were read for luminescence on a ViewLux CCD imager (PerkinElmer). Data were normalized to no-enzyme (0% activity) and no-inhibitor (DMSO; 100%) controls and the resulting percent inhibition data were fitted to a 4-parameter Hill equation using NCATS in-house software.

Row | Compound | outcome | activity change, negative = inhibition
1 | CC[C@H](C)[C@@H]([C@@H](CC(=O)N1CCC[C@H]1[C@H](OC)[C@@H](C)C(=O)N[C@@H](Cc1ccccc1)c1nccs1)OC)N(C)C(=O)[C@@H](NC(=O)C(C)(C)N)C(C)C (H-[Aib]V[Dil][Dolaproine]-Doe) | inactive | 
2 | C[C@@H]1[C@H](O)[C@@H](C)/C=C/C=C/CC/C=C/C=C/C=C/C=C/[C@H](O[C@H]2O[C@@H](C)[C@H](O)[C@@H](N)[C@H]2O)C[C@@H]2O[C@](O)(C[C@@H](O)[C@H](O)CC[C@@H](O)C[C@@H](O)C[C@@H](O)CC(=O)O[C@H]1C)C[C@H](O)[C@H]2C(=O)O | inactive | 
3 | COC[C@]12CN(C)C3C4[C@H](OC)[C@H]1C3(C(OC)C[C@H]2O)[C@H]1C[C@@]2(O)[C@H](OC(=O)c3ccccc3)[C@@H]1[C@]4(O)[C@@H](O)[C@@H]2OC (stereo not given in full) | inactive | 
4 | C[C@@H]1O[C@@H](OC2CCC3(C=O)C(CCC4C3CCC3(C)C(C5=CC(=O)OC5)C(O)CC43O)C2)[C@H](O)[C@H](O)[C@H]1O[C@@H]1O[C@H](CO)[C@@H](O)[C@H](O)[C@H]1O (stereo not given in full) | inactive [at 25.7 µM] | 
5 | CCOC(=O)c1ccnc2cc(C(OCCN3CCCCC3)c3ccccc3Cl)sc12 (stereo not given) | inactive | 
6 | COc1ccc2[nH]c(-c3ccccc3)c(CCN(C)C)c2c1 | inactive | 
7 | CC[C@@]1(O)C(=O)OCc2c1cc1n(c2=O)Cc2cc3c(OC)cccc3nc2-1 | inactive | 
8 | CCCCCn1cc(C(=O)c2cccc3ccccc23)c2ccccc21 | inactive | 
9 | CC(O)(c1ccccc1)C(Cc1ccc(Cl)cc1)n1cncn1 (stereo not given) | inactive | 
10 | N#Cc1ccc(N2CCN(C(=O)COc3ccc4[nH]cc(CCN)c4c3)CC2)cc1 | inactive | 
11 | NCCCCCNC1(c2ccccc2)CCCCC1 | inactive | 
12 | O=C(N[C@H]1CN2CCC1CC2)c1cc2cccc(Cl)c2s1 | inactive | 
13 | COc1ccc(CCNCc2ccc(OC)c3ccccc23)cc1 | inactive | 
14 | CO[C@H]1C[C@H](O[C@H]2CC[C@]3(CO)[C@H]4CC[C@]5(C)[C@@H](C6=CC(=O)OC6)CC[C@]5(O)[C@@H]4CC[C@]3(O)C2)O[C@H](C)[C@H]1O | inactive | 
15 | c1cncc(OC[C@@H]2CCN2)c1 | inactive | 
16 | CC(=O)O[C@H]1CN2CCC1CC2 | inactive | 
17 | C[C@H]1CN(CC[C@H](O)C2CCCCC2)CC[C@@]1(C)c1cccc(O)c1 | inactive | 
18 | CC(C)=CCC[C@]1(C)C=Cc2c(O)c3c(c(CC=C(C)C)c2O1)O[C@]12C(=C[C@@H]4CC1C(C)(C)O[C@@]2(C/C=C(/C)C(=O)O)C4=O)C3=O | inactive | 
19 | C=C(C)[C@@H]1[C@H]2OC(=O)[C@H]1[C@]1(O)C[C@H]3O[C@]34C(=O)O[C@H]2[C@]14C | inactive | 
20 | CCc1nn(C)c(C(=O)NCc2ccc(Oc3ccc(C)cc3)cc2)c1Cl | inactive | 

Row | Compound | outcome | activity change, negative = inhibition
21 | CCOC(=O)c1ccc(-c2ccc(OC(=O)N(C)Cc3cccc(-c4ccncc4)c3)cc2)cc1 | inactive | 
22 | C[C@]12CC[C@H](O[C@@H]3O[C@H](CO)[C@@H](O)[C@H](O)[C@H]3O)CC1=CC[C@@H]1C2CC[C@]2(C)[C@@H](C3=CC(=O)OC3)CC[C@]12O (stereo not given in full) | inactive [at 25.7 µM] | 
23 | CC[C@H]1/C=C\C=C/C[C@@H](C)[C@H](O)[C@@](C)(O)C(=O)[C@@H](C)[C@H](O)[C@@H](C)C(=O)[C@@H](C)[C@H](O)[C@@H](C)/C=C\C(=O)O[C@@H]2[C@H](C)[C@H](CC1)O[C@]1(CC[C@H](C)[C@H](C[C@@H](C)O)O1)[C@H]2C | inactive | 
24 | C[C@@H]1CCC/C=C/[C@H]2C[C@@H](O)C[C@@H]2[C@@H](O)/C=C/C(=O)O1 | inactive | 
25 | COc1ccc(C(C)(C)C)cc1CN[C@H]1C2CCN(CC2)[C@H]1C(c1ccccc1)c1ccccc1 | inactive | 
26 | COc1cc(N2CCN(C)CC2)ccc1N | inactive | 
27 | Cc1ccccc1CN1CCC(N2CCC(n3c(=O)[nH]c4ccccc43)CC2)CC1 | inactive | 
28 | CCC(C)(O)C1(C(=O)O)COC(=O)C1 (stereo not given) | inactive [at 86.2 µM] | 
29 | CC1=CC2/C=C(\C)CCC(O)C(O)/C=C/C(=O)OC23C(=O)NC(CC(C)C)C3C1C (stereo not given) | inactive | 
30 | C[C@@H]1C[C@@H](O)[C@]2(O)O[C@@H]3C[C@@]4(C=O)C(CC[C@@H]5C4CC[C@]4(C)[C@@](O)(C6=CC(=O)OC6)CC[C@]54O)C[C@H]3OC2O1 (stereo not given in full) | inactive [at 25.7 µM] | 
31 | CC(=O)C1CCC2C3CCC4C[C@@H](O)CCC4(C)C3CCC12C (stereo not given in full) | inactive | 
32 | CC1=CC2/C=C(\C)CCC(O)C(O)/C=C/C(=O)C23C(=O)NC(CC(C)C)C3C1C (stereo not given) | inactive | 
33 | C[N@@+]1(CC2CC2)CC[C@]23c4c5ccc(O)c4O[C@H]2C(=O)CC[C@@]3(O)[C@H]1C5 | inactive | 
34 | COC1C(O)C(C)OC(OC2C(CO)O[C@@H](O[C@@H]3CC4CCC5C(CC[C@]6(C)[C@@H](C7=CC(=O)OC7)CC[C@]56O)[C@@]4(C)[C@H](OC(C)=O)C3)C(O)C2O)C1O (stereo not given in full) | inactive [at 25.7 µM] | 
35 | CCC1CN2CCC3(C(=O)Nc4cccc(O)c43)C2CC1/C(=C/OC)C(=O)OC (stereo not given) | inactive | 
36 | C#CCO[C@H]1CN2CCC1CC2 | inactive | 
37 | CN[C@@H]1C[C@H]2O[C@@](C)([C@@H]1OC)n1c3ccccc3c3c4c(c5c6ccccc6n2c5c31)C(=O)NC4 | inactive | 
38 | C/C=C(\C)C(=O)OC1CC2C(CC=C3CC(OC4CC(OC)C(OC5CC(OC)C(OC6CC(OC)C(OC7CC(OC)C(O)C(C)O7)C(C)O6)C(C)O5)C(C)O4)CCC32C)C2(O)CCC(C(C)=O)C12C (stereo not given) |  | 3.09% [at 11.6 µM]
39 | Cc1c(Cl)c(OCC(=O)N2CCN(C)CC2)nc2sc(C(=O)NC3CC3)c(N)c12 | inactive | 
40 | CC(=O)OC[C@]12C[C@H](O)C(C)=C[C@H]1O[C@@H]1[C@H](O)[C@@H](OC(C)=O)[C@@]2(C)[C@]12CO2 | inactive | 
